PubChem BioAssay (Tox21)
Results filed as inconclusive are left out. Active and inactive are the calls of the source. Unless noted, calls follow the shape of the full dose curve.

Assays:
[1] = qHTS assay to identify small molecule agonists of the vitamin D receptor (VDR) signaling pathway - cell viability counter screen (AID 743224; active = well fitted curve in the direction sought with a large enough effect in the repeat runs; an effect the other way counts as inactive or inconclusive; also: series mostly up to about 63 µM; % is scaled to controls: 0 for no effect and ±100 for the full control effect; nearly all actives have a fitted effect of over 50% in size)
In short: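 Cells: VDR-bla, 2,000/well, settled 4 h. Treatment: compounds in DMSO, 16 h, 37C/5% CO2. Readout: CellTiter-Glo luminescence after 30 min RT.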

[2] = qHTS assay to identify small molecule agonists of the NFkB signaling pathway (AID 1159509; active = well fitted curve in the direction sought with a large enough effect in the signal ratio in the repeat runs, not every such curve was filed as active; the % refers to the signal ratio; also: series mostly up to about 61 µM; % is scaled to controls: 0 for no effect and ±100 for the full control effect)
In short: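 Agonist activity was read as beta-lactamase-driven FRET change (460 and 530 nm emission, 405 nm excitation) following 1.5 hr substrate loading at room temperature. Beforehand, ME-180 NFkB-bla reporter cells were treated with compounds for 5 hr at 37 C.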

[3] = qHTS assay to identify small molecule agonists of the NFkB signaling pathway - cell viability counter screen (AID 1159515); also: series mostly up to about 61 µM; % is scaled to controls: 0 for no effect and ±100 for the full control effect; nearly all actives have a fitted effect of over 55% in size
In short: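 Cells are seeded (2,000 NFkB-bla ME-180 per well), rested overnight, and dosed with DMSO-dissolved compounds for 5 hr at 37 C. Viability is then read by CellTiter-Glo luminescence after 30 min at room temperature.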

[4] = qHTS assay to identify small molecule agonists of the endoplasmic reticulum stress response signaling pathway (AID 1159516; active = well fitted activation curve with a large enough effect in the signal ratio in the repeat runs, not every such curve was filed as active; the % refers to the signal ratio; also: % is scaled to controls: 0 for no effect and ±100 for the full control effect)
In short: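 Cells are seeded at 1,500 per well and incubated overnight. Compounds in DMSO are added for 5 hr at 37 C, then beta-lactamase FRET substrate for 2 hr at room temperature, and fluorescence at 460 and 530 nm is measured.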

[5] = qHTS assay to identify small molecule agonists of the endoplasmic reticulum stress response signaling pathway - cell viability counter screen (AID 1159517);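 also: HeLa cells carrying an ER stress response element beta-lactamase reporter; series mostly up to about 61 µM; % is scaled to controls: 0 for no effect and ±100 for the full control effect; nearly all actives have a fitted effect of over 50% in size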
In short: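 In parallel with the ESRE reporter read, cytotoxicity was scored by CellTiter-Glo luminescence (30 min, room temperature) on HeLa ESRE-bla cells dosed for 5 hr.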

[6] = biological target: Nuclear receptor ROR-gamma (Homo sapiens) (UniProt P51449); experiment: qHTS assay to identify small molecule antagonists of the retinoid-related orphan receptor gamma (ROR-gamma) signaling pathway (AID 1159521; active = well fitted curve in the direction sought with a large enough effect in the repeat runs; an effect the other way counts as inactive or inconclusive; also: top concentration of the series differs between compounds; % is scaled to controls: 0 for no effect and ±100 for the full control effect; nearly all actives have a fitted effect of over 50% in size)
In short: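 Antagonist read-out: drop in luminescence (ONE-Glo) from an RORE-LUC reporter in CHO cells with doxycycline-inducible ROR-gamma; 2 hr compound pretreatment, 1 uM doxycycline, 16 hr incubation at 37 C.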

[7] = qHTS assay to identify small molecule agonists of the AP-1 signaling pathway - cell viability counter screen (AID 1159525); also: nearly all actives have a fitted effect of over 55% in size
In short: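 Same-well cytotoxicity counter screen of the Tox21 10K library in ME-180 cells. The readout is ATP-dependent luminescence after 5 h compound treatment. Data are normalised to DMSO and tetra n-octyl ammonium bromide controls.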

[8] = qHTS assay to identify small molecule agonists of the AP-1 signaling pathway (AID 1159526); also: % is scaled to controls: 0 for no effect and ±100 for the full control effect
[9] = qHTS assay to identify small molecule antagonists of the vitamin D receptor (VDR) signaling pathway - cell viability counter screen (AID 743225; active = well fitted curve in the direction sought with a large enough effect in the repeat runs; an effect the other way counts as inactive or inconclusive; also: % is scaled to controls: 0 for no effect and ±100 for the full control effect; nearly all actives have a fitted effect of over 50% in size)
In short: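 Cytotoxicity counter screen read by CellTiter-Glo luminescence (30 min, room temperature) in the same wells as the VDR-bla antagonist readout. HEK 293T VDR-UAS-bla cells had 16 h at 37C with compound and 3 nM (final) 1-alpha,25-dihydroxyvitamin D3, then 2 h with FRET substrate.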

[10] = qHTS assay to identify small molecule antagonists of the retinoid-related orphan receptor gamma (ROR-gamma) signaling pathway - cell viability counter screen (AID 1159520; active = well fitted curve in the direction sought with a large enough effect in the repeat runs; an effect the other way counts as inactive or inconclusive)
In short: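 Tet-on ROR gamma CHO cells were given compounds for 2 hr, then doxycycline hyclate at 1 uM final, and incubated 16 hr at 37 C. Viability was measured as ATP content by CellTiter-Glo luminescence.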

Cc1ccccc1OCC(O)CO (stereo not drawn)
inactive: Potency [1] | outcome [2] | outcome [3] | outcome [4] | Potency [5] | outcome [6] | outcome [7] | outcome [8]

CC(C)c1ccc2cc(C(C)C)ccc2c1
inactive: Potency [1] | outcome [9] | outcome [2] | outcome [3] | outcome [4] | Potency [5] | outcome [6] | outcome [7] | outcome [8]

CCCOC(OCCC)OCCC
inactive: outcome [9] | outcome [2] | outcome [3] | outcome [4] | Potency [5] | outcome [6] | outcome [7] | outcome [8]

CCCC(=O)C(C)=O
inactive: outcome [9] | outcome [2] | outcome [3] | outcome [4] | Potency [5] | outcome [6] | outcome [7] | outcome [8]

C=C(C)C(=O)OCC(C)(C)COC(=O)C(=C)C
inactive: Potency [1] | outcome [9] | outcome [2] | outcome [3] | outcome [4] | Potency [5] | outcome [6] | outcome [7] | outcome [8]

Cc1ccc2ccc(Cl)cc2n1
inactive: outcome [9] | outcome [2] | outcome [3] | outcome [4] | Potency [5] | outcome [10] | outcome [7] | outcome [8]

Cc1ccc(S(=O)(=O)O)c(C)c1
inactive: outcome [9] | outcome [2] | outcome [3] | outcome [4] | Potency [5] | outcome [6] | outcome [7] | outcome [8]

COC(=O)CCc1ccc(OCC(O)CNC(C)C)cc1 (stereo not drawn)
inactive: Potency [1] | outcome [9] | outcome [2] | outcome [3] | outcome [4] | Potency [5] | outcome [10] | outcome [7] | outcome [8]

CC(C)CC(C)CC(C)CC(C)COC(=O)c1ccccc1C(=O)OCC(C)CC(C)CC(C)CC(C)C (stereo not drawn)
inactive: Potency [1] | outcome [9] | outcome [2] | outcome [3] | outcome [4] | Potency [5] | outcome [10] | outcome [7] | outcome [8]

CCCCC(CC)COCCO (stereo not drawn)
inactive: outcome [2] | outcome [3] | outcome [4] | Potency [5] | outcome [6] | outcome [7] | outcome [8]

O=C(NCCc1c[nH]c2ccccc12)c1cccnc1
inactive: Potency [1] | outcome [9] | outcome [2] | outcome [3] | outcome [4] | Potency [5] | outcome [6] | outcome [7] | outcome [8]

FC(F)(F)c1ccccc1-n1ccnc1
inactive: Potency [1] | outcome [9] | outcome [2] | outcome [3] | outcome [4] | Potency [5] | outcome [6] | outcome [7] | outcome [8]

CN1C(C)(C)CCCC1(C)C
inactive: Potency [1] | outcome [9] | outcome [2] | outcome [3] | outcome [4] | Potency [5] | outcome [6] | outcome [7] | outcome [8]

CCOC(=O)c1ncn2c1CN(C)C(=O)c1cc(F)ccc1-2
inactive: Potency [1] | outcome [9] | outcome [2] | outcome [3] | outcome [4] | Potency [5] | outcome [10] | outcome [7] | outcome [8]

CCN(CC)CC(=O)Nc1c(C)cccc1C
inactive: Potency [1] | outcome [9] | outcome [2] | outcome [3] | outcome [4] | Potency [5] | outcome [10] | outcome [7] | outcome [8]

CC(C)=CCOC(=O)c1ccccc1
inactive: Potency [1] | outcome [2] | outcome [3] | outcome [4] | Potency [5] | outcome [6] | outcome [7] | outcome [8]

NS(=O)(=O)c1cc2c(cc1Cl)CN(C1CCCCC1)C2=O
inactive: Potency [1] | outcome [9] | outcome [2] | outcome [3] | outcome [4] | Potency [5] | outcome [7] | outcome [8]

CC(C)NCC(O)COc1cccc2[nH]ccc12 (stereo not drawn)
inactive: Potency [1] | outcome [9] | outcome [2] | outcome [3] | outcome [4] | Potency [5] | outcome [6] | outcome [7] | outcome [8]

CC(C)NCC(O)COc1ccc(COCCOC(C)C)cc1 (stereo not drawn)
inactive: outcome [9] | outcome [2] | outcome [3] | outcome [4] | Potency [5] | outcome [6] | outcome [7] | outcome [8]

COc1ccc(OC)c(Cl)c1
inactive: Potency [1] | outcome [9] | outcome [2] | outcome [3] | outcome [4] | Potency [5] | outcome [10] | outcome [7] | outcome [8]

C#CC(C)N(C)C(=O)Nc1ccc(Cl)cc1 (stereo not drawn)
inactive: Potency [1] | outcome [9] | outcome [2] | outcome [3] | outcome [4] | Potency [5] | outcome [10] | outcome [7] | outcome [8]

O=S(O)(O)=S
inactive: activity change, negative = cytotoxicity [1] -0.106% [at 5.95 µM] | viability change, negative = cytotoxic [9] 4.99% [at 6.95 µM] | activation [2] -0.163% [at 6.95 µM] | activity, negative = cytotoxic [3] 0.146% [at 6.95 µM] | activation [4] 0.601% [at 6.95 µM] | activity change, negative = cytotoxicity [5] -2.33% [at 6.95 µM] | activity change, negative = inhibition [6] 6.6% [at 8.39 µM] | viability change, negative = cytotoxic [7] 1.76% [at 6.97 µM] | activation [8] 11.4% [at 6.97 µM]

CC(=O)NCCCCCC(=O)O
inactive: Potency [1] | outcome [9] | outcome [2] | outcome [3] | outcome [4] | Potency [5] | outcome [6] | outcome [7] | outcome [8]

Cc1ccc2c(c1)OCC(=O)CO2
inactive: Potency [1] | outcome [2] | outcome [3] | outcome [4] | Potency [5] | outcome [6] | outcome [7] | outcome [8]

ClCCCl
inactive: Potency [1] | outcome [2] | outcome [3] | outcome [4] | Potency [5] | outcome [6] | outcome [7] | outcome [8]
